About 760 (36%) of roughly 2,100 compounds were called active.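 How the source made its calls: active means thallium-flux fluorescence traces judged by eye to show enhanced or reduced glutamate response, manual score 1 or -1, so both directions (some results past the limit were not filed as active); inactive means the rest, including fluorescent or raised-baseline compounds.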 These entries were drawn from the full list.

The test is described as follows: non-GIRK thallium flux modulation in mGlu8 cells, confirmation, counter-screen for GIRK activator project, cell-based, HEK-293 rmGlu8, no GIRK (AID 623868).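 Further: extra codes mark interference with 3 for fluorescent and 4 for baseline rise.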 The settings on record: thallium flux fluorescence, at 10 µM, actives lie on both sides, codes: 1 enhancer, -1 blocker, 0 none, thallium stimulus containing EC20 glutamate.
For `CN(C)/C=C/C(=O)/C=C/c1cn(-c2ncc(C(F)(F)F)cc2Cl)c2ccccc12`, the manual score was 0 (inactive).

For `O=C(CNC1CCCCCC1)Nc1ccc(N2CCCC2)cc1`, the manual score is 0 (inactive).

For `Cc1cccc(NC(=S)NNC(=O)c2csc3c2CCCC3)c1`, the manual score is 1 (active).

`CC1=C(C(=O)OCC2CCCO2)C(c2ccc(C)o2)C2=C(CC(c3ccc(F)cc3)CC2=O)N1` (stereo not given): the manual score was -1 (active).

With `O=C(C[n+]1cc(-c2ccccc2)n2c1CCC2)OCc1ccccc1`, the manual score was 0 (inactive).

With `CCOC(=O)N1CCN(c2ccc3nnnn3n2)CC1`, the manual score is 0 (inactive).

With `CN(C(=O)c1cccnc1)c1nnc(-c2cnccn2)s1`, the manual score was 0 (inactive).

With `CC(C)CC(=O)CN1C(=O)C2(OCCO2)c2ccccc21`, the manual score is 0 (inactive).

Take `O=C(NC(=S)NCCC1=CCCCC1)c1cncc(Br)c1`: the manual score is 1 (active).

In the case of `CN1C(=O)C2(C(C#N)=C(N)N(c3cc(Cl)cc(Cl)c3)C3=C2C(=O)CCC3)c2ccccc21` (stereo not given), the manual score is -1 (active).

On to `O=C(CSc1nc2ccccc2c(=O)n1CC1CCCO1)N1CCN(c2ccccc2)CC1` (stereo not given), for which the manual score was 0 (inactive).

In the case of `CO/N=C(\Cn1ncc(N2CCCC2)c(Cl)c1=O)c1ccc(Cl)cc1`, the manual score is 0 (inactive).

As for `CCOC(=O)Cc1csc(NC(=S)NC(=O)c2ccc(C)cc2)n1`, the manual score was 1 (active).

Take `Cc1cc2c(cc1C)NC(c1c(C)n(C)n(-c3ccccc3)c1=O)C1=C(CC(C)(C)CC1=O)N2` (stereo not given): the manual score was 3 (inactive).

`Cn1c(NC(=O)Cc2ccc(F)cc2)cc(=O)n(C)c1=O`: the manual score was 0 (inactive).

As for `C=CCOc1cccc(C2/C(=C(/O)c3ccc(C)cc3)C(=O)C(=O)N2CCN2CCOCC2)c1` (stereo not given), the manual score is 0 (inactive).

In the case of `Cc1ccc(OCC(=O)NNC(=O)C(=O)NC(C)(C)C)cc1`, the manual score was 1 (active).

For `COc1ccc(NC(=O)COC(=O)CC23CC4CC(CC(C4)C2)C3)c([N+](=O)[O-])c1`, the manual score is 0 (inactive).

Consider `CCOC(=O)c1c2n(c3c(NCc4ccccc4)ncnc13)CCCC2`, for which the manual score is -1 (active).

Regarding `O=c1c2ccccc2[nH]c(=S)n1CCN1CCN(Cc2ccccc2)CC1`, the manual score is 1 (active).

Regarding `CC(C)c1cc(C(F)(F)F)n2nc(C(=O)Nc3ccc4c(c3)OCO4)cc2n1`, the manual score is 0 (inactive).

`O=C(Nc1nnc(-c2ccc(Cl)cc2)o1)c1cccc(N2C(=O)CCC2=O)c1`: the manual score was 1 (active).

For `CCOC(=O)C1(C(C)(C)CC)CC(CSc2nc3ccccc3[nH]2)OC1=O` (stereo not given), the manual score was 0 (inactive).

For the molecule `C=CCN(CC=C)C(=S)NC(=O)c1ccc(-c2ccccc2)cc1`, the manual score was 1 (active).

`CCCCn1c(CN(Cc2ccccc2)Cc2ccccc2)nc2c1c(=O)n(C)c(=O)n2C`: the manual score was 0 (inactive).

`CCC(C)n1c(=S)[nH]c2c(sc3ccc([N+](=O)[O-])cc32)c1=O` (stereo not given): the manual score is 1 (active).

On to `O=C(NCCCn1ccnc1)Nc1ccc(Cl)c(Cl)c1`, for which the manual score is 0 (inactive).

Consider `O=C(NC(=S)Nc1nc2c(s1)CCCC2)c1ccc(C(=O)c2ccccc2)cc1`, for which the manual score is 0 (inactive).

For `O=C(NC(=S)Nc1ccc2oc(-c3cccnc3)nc2c1)c1cccc(Cl)c1`, the manual score was 0 (inactive).

Regarding `CN(C)C(=O)CSc1cccc2cccnc12`, the manual score is 0 (inactive).

For the molecule `COc1ccc(C(=O)N/N=C/c2ccc3cccc(OCc4ccccc4)c3n2)cc1`, the manual score was 1 (active).

Turning to `O=c1oc(-c2ccc(Br)o2)nc2ccccc12`, the manual score is 0 (inactive).

Consider `CC1(C)CC2CC(C)(CN2C(=S)NC(=O)c2ccccc2Cl)C1` (stereo not given), for which the manual score is 1 (active).

For `Cc1c(C(=O)O)c(=S)sn1CCOc1ccccc1`, the manual score was -1 (active).

As to `CCSc1nnc(NC(=O)c2nn(C(C)C)c(=O)c3ccccc23)s1`, the manual score is -0.5 (inactive).

For `O=C(Nc1nnc(-c2ccc3c(c2)CCCC3)o1)c1ccccc1Cl`, the manual score is 1 (active).

Turning to `COc1ccccc1C(=O)NNC(=S)NC(=O)c1sc2ccccc2c1Cl`, the manual score was 1 (active).

In the case of `Cc1cc(C)c(NC(=O)c2ccc(S(=O)(=O)N(C)C)cc2)c(C)n1`, the manual score is 0 (inactive).

Take `COc1ccc(/C=N/n2c(SC)nnc2-c2ccccc2)c(OC)c1OC`: the manual score is -1 (active).

In the case of `CS(=O)(=O)c1ccc2nc(NC(=O)C3C4C=CC(C4)C3C(=O)O)sc2c1` (stereo not given), the manual score is 0 (inactive).

In the case of `C=CCn1c(SCC(=O)Nc2sc(C)c(C)c2C(=O)OCC)nnc1-c1sc(N)nc1C`, the manual score was -1 (active).

In the case of `CCCC(=O)NC(c1cccs1)c1cc([N+](=O)[O-])c2cccnc2c1O` (stereo not given), the manual score was 0 (inactive).

As to `N=c1c2c(-c3ccccc3)c(-c3ccccc3)n(Cc3ccccc3)c2ncn1CCCO`, the manual score is 0 (inactive).

For the molecule `COc1cccc(C(=O)NC(=S)Nc2ccc([N+](=O)[O-])cc2C)c1`, the manual score was 1 (active).

For `CCc1ccc(C(=O)OCC(=O)Nc2cccc(S(=O)(=O)NC3=NCCCCC3)c2)cc1`, the manual score was 0 (inactive).

Turning to `S=c1[nH]nc(-c2cc3ccccc3o2)n1Cc1ccccc1`, the manual score is 1 (active).

For `CC1CC(C)CN(CCCn2c(=S)[nH]c3ccccc3c2=O)C1` (stereo not given), the manual score was 1 (active).

Take `COc1cccc(/C=N/n2c(=S)n(C)c3ccccc32)c1OC`: the manual score was 0 (inactive).

`CCC(=O)Oc1ccc(C/C(=N\O)c2ccc(O)cc2O)o1`: the manual score is -1 (active).

Turning to `SC(COCc1ccccc1)CN1CCN(Cc2ccc3c(c2)OCO3)CC1` (stereo not given), the manual score is 0 (inactive).

As to `Cn1c(=O)c(NCCc2ccccc2)c2c3c(cccc31)C(=O)c1ccccc1-2`, the manual score is 3 (inactive).

With `Cc1ccc(NC(=O)COC(=O)CCC(=O)c2ccc(Cl)cc2)cc1S(=O)(=O)N(C)C`, the manual score is 0 (inactive).

Regarding `Cc1c(C2Nc3ccccc3NC3=C2C(=O)CC(C)(C)C3)cnn1C` (stereo not given), the manual score is 0 (inactive).

In the case of `COc1ccc(NC(=O)CSc2nnc(-c3ccccn3)n2Cc2ccco2)cc1OC`, the manual score is 0 (inactive).

As to `CC(C)(C)c1csc(NC(=O)c2ccc3nccnc3c2)n1`, the manual score was 0 (inactive).

For the molecule `CCCOC(=O)c1ccc(NC(=O)c2ccoc2C)cc1`, the manual score is 0 (inactive).

Regarding `CSc1ccccc1NC(=O)Nc1ccccc1`, the manual score was 0 (inactive).

For the molecule `COc1cccc2[nH]c3c(N4CCCC(C)C4)ncnc3c12` (stereo not given), the manual score is 0 (inactive).

As for `N#CCN1C(=S)N=C(Nc2cccc(Cl)c2)C12CCCCC2`, the manual score was 0 (inactive).

`CC(C)(C)c1ccc(C(=O)NC(=S)Nn2cnnc2)cc1`: the manual score is 0 (inactive).

On to `c1ccc(Cc2nnc(-c3ccccc3)o2)cc1`, for which the manual score was 0 (inactive).

For `Fc1cccc(/C=N/NC(=S)Nc2ccccc2Cl)c1`, the manual score is 1 (active).

With `Cc1ccc(CN2C3=NCCCN3c3ccccc32)cc1`, the manual score was 0 (inactive).

For the molecule `N#CC1=C(N)SC(N)=C(C#N)C1CCc1ccccc1`, the manual score is 0 (inactive).

`O=C(/C=C/c1ccc(Cl)cc1)NC(=S)NN1CCCCC1c1cccnc1` (stereo not given): the manual score is 0 (inactive).

As to `CCN(CC)c1ccc2cc(-c3nc4ccccc4[nH]3)c(=O)oc2c1`, the manual score is 3 (inactive).

On to `CCCCn1nnc(NC(=S)NC(=O)c2ccc(-c3cccc(Cl)c3Cl)o2)n1`, for which the manual score is 1 (active).

For `CN(C)c1ccc(/C=N\NC(=S)SCN2C(=O)C3CCC(C)(C2=O)C3(C)C)cc1` (stereo not given), the manual score was 0.5 (inactive).

In the case of `Fc1cccc(-n2c(-c3ccco3)nc3nc4ccccc4nc32)c1`, the manual score is 0 (inactive).

Turning to `O=C(NC(=S)Nc1cc(C(F)(F)F)ccc1Cl)c1ccccc1`, the manual score was 0 (inactive).

As for `CN(c1ccccc1C(=O)Nc1ccccc1C(=O)NCc1ccco1)S(C)(=O)=O`, the manual score is 0 (inactive).

For `CN(C)CCNc1nc2c(c(=O)[nH]c(=O)n2C)n1CCCc1ccccc1`, the manual score was 0 (inactive).

`Cc1ccc(C(=O)NC(=S)Nc2ccccc2C(F)(F)F)cc1`: the manual score was 1 (active).

As for `CSc1nc(-c2ccccc2)[nH]c(=S)c1C(C)=O`, the manual score was 1 (active).

For `CCN(CC)c1ccc(C(=O)NC(=S)N2CCN(Cc3ccc4c(c3)OCO4)CC2)cc1`, the manual score is 1 (active).

Take `COc1ccccc1NC(=O)C(=O)NNC(=O)c1ccco1`: the manual score is 1 (active).

With `CCCCNC(=S)N=Nc1c(O)n(Cc2ccccc2)c2ccccc12`, the manual score was 1 (active).

Take `O=C(Cc1csc(Nc2nc(=S)[nH]c3ccccc23)n1)NCc1ccccc1Cl`: the manual score is 0 (inactive).

`Cc1sc2nc(C(C)C)nc(SCC(=O)NCc3ccco3)c2c1C`: the manual score was 1 (active).

As to `O=c1c2c(nc3c(-c4cccc(Br)c4)c[nH]n13)CCCC2`, the manual score is 0 (inactive).

With `CC1=CC(=O)OC1Cc1ccncc1` (stereo not given), the manual score was 0 (inactive).

Regarding `O=C(NNc1ccccc1Br)C(=O)n1ccc2ccccc21`, the manual score was 1 (active).

In the case of `Clc1ccc(Cc2ccc(SCc3ccccc3)nn2)c(Cl)c1`, the manual score was 0 (inactive).

Turning to `Cc1ccc2nc(NC(=S)NC(=O)c3cccs3)sc2c1`, the manual score is 0.5 (inactive).

On to `Cc1cc(=O)n2[nH]c(C)c(-c3ccccc3)c2n1`, for which the manual score was -0.5 (inactive).

For `CCCCCCn1cnc2c(c1=O)c1nc3ccccc3nc1n2/N=C/c1ccco1`, the manual score is 0 (inactive).

Consider `O=C(NNC(=O)c1cccnc1SCc1cccc([N+](=O)[O-])c1)c1cccnc1`, for which the manual score is 0 (inactive).

Take `COc1cccc(C(=O)Nc2nc(-c3ccccc3)c(-c3ccccc3)o2)c1`: the manual score is 1 (active).

Regarding `CCN(CC)c1ccc2cc(C(=O)NNC(=O)c3ccc(S(=O)(=O)N4CCCCC4)cc3)c(=O)oc2c1`, the manual score is 0 (inactive).

Take `O=C1c2ccccc2C(Nc2ccc3c(c2)OCCO3)N1Cc1ccccc1` (stereo not given): the manual score was 0 (inactive).

As for `O=C(c1ccco1)N1CCN(C(=O)c2cnn3c2NC(c2cccs2)CC3C(F)(F)F)CC1` (stereo not given), the manual score was 0 (inactive).

With `CC(c1ccco1)N(C(=O)c1ccccc1NS(=O)(=O)c1cc([N+](=O)[O-])ccc1Cl)c1ccccn1` (stereo not given), the manual score is 1 (active).

As for `CCc1ccc(/C=c2\s/c(=C\C(=O)C(C)(C)C)[nH]c2=O)cc1`, the manual score was 0 (inactive).

For `Nc1nc(Nc2ccccc2)nc(NCc2ccco2)c1[N+](=O)[O-]`, the manual score was 0 (inactive).

Regarding `CC(c1ccc(Cl)cc1)n1c(-c2ccc3ccccc3n2)n[nH]c1=S` (stereo not given), the manual score is 1 (active).

Consider `CCNS(=O)(=O)c1cc(S(C)(=O)=O)ccc1Cl`, for which the manual score was 0 (inactive).

For the molecule `Cc1ccc(NC2CC(=O)N(CCc3ccccc3)C2=O)cc1` (stereo not given), the manual score is 0 (inactive).

Consider `Oc1ccc2ccccc2c1N=Nc1ccccn1`, for which the manual score is 1 (active).

As to `CCOC(=O)C1=C(C)Nc2nnnn2C1c1ccccc1Cl` (stereo not given), the manual score is -1 (active).

Turning to `COCCn1c(CN(Cc2ccccc2)Cc2ccccc2)nc2c1c(=O)n(C)c(=O)n2C`, the manual score was 0 (inactive).

On to `C=CCNC(=S)Nc1sc2c(c1C(=O)OCC)CC(C(C)C)OC2` (stereo not given), for which the manual score was 1 (active).

`Cc1ccc(-c2nnn(CC(=O)N3CCCCC3)n2)c(-n2cnnn2)c1`: the manual score is 0 (inactive).

For `O=C(c1ccc(Br)o1)N1CCN(c2ccc3nnc(-c4ccc(F)cc4)n3n2)CC1`, the manual score is -1 (active).

As for `CCC1(c2ccc(Cl)cc2)NC(=S)N(c2ccccc2)N1` (stereo not given), the manual score was 1 (active).

`Cc1ccccc1NC(=S)NC(=O)c1cc(-c2ccccc2)nc2ccccc12`: the manual score was 1 (active).

As to `CN1C2C=C3C(C#N)=C(N)C(C#N)(C#N)[C@@H](c4ccsc4)[C@@H]3C1CC2` (stereo not given in full), the manual score was 0 (inactive).

Consider `Cc1ccc(NC(=O)CSC(N)=O)cc1Cl`, for which the manual score is 0 (inactive).

Take `O=S(=O)(Cc1ccccc1)N1CCc2ccccc21`: the manual score was 3 (inactive).

`Cc1oncc1C(=S)Nc1ccccc1`: the manual score was 0 (inactive).

With `Cn1c(-c2sc3ccccc3c2Cl)n[nH]c1=S`, the manual score is 1 (active).

The values above are taken from PubChem BioAssay AID623868 (Vanderbilt High Throughput Screening Facility, 2012).
